The whole screen tested about 5,500 compounds, of which about 2,000 (36%) were called active. Inconclusive results (about 18%) are left out. Rule as the data show it: active = normalized growth mostly below about 0.91 (no sharp cut-off); inconclusive = no clear call, values can overlap the other calls; inactive = mostly above about 0.92. The list shows a part of the results.
Assay: chemical genetic growth profiling, strain panel (AID 1159580);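 also: tested at 20 µM; growth read once vehicle control cultures reached saturation at 30 °C; 1 = growth at the plate median or of vehicle wells; lower values mean less growth of the strain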
Settings: growth OD

Measured: normalized growth

CC(C)(C)NCC(O)COc1cccc2c1C[C@H](O)[C@H](O)C2 (stereo not given in full)
inactive: S. cerevisiae deletion strains, locus YJR075W, strain HOC1, hits give low values 1 | S. cerevisiae deletion strains, locus YKL009W, strain mrt4, hits give low values 0.972 | S. cerevisiae deletion strains, locus YKL068W, hits give low values 0.986 | S. cerevisiae deletion strains, locus YKL085W, strain MDH1 (second series), hits give low values 0.99 | S. cerevisiae deletion strains, locus YKL085W, strain MDH1, hits give low values 0.99 | S. cerevisiae deletion strains, locus YKL160W, strain elf1, hits give low values 1.01 | S. cerevisiae deletion strains, locus YKL190W, strain CNB1, hits give low values 0.993 | S. cerevisiae deletion strains, locus YKR001C, strain vps1, hits give low values 1 | S. cerevisiae deletion strains, locus YKR026C, strain gcn3, hits give low values 1.01 | S. cerevisiae deletion strains, locus YKR091W, strain srl3, hits give low values 0.993 | S. cerevisiae deletion strains, locus YLL001W, strain dnm1, hits give low values 1.01 | S. cerevisiae deletion strains, locus YLL026W, hits give low values 1.01 | S. cerevisiae deletion strains, locus YLL041C, strain sdh2, hits give low values 1 | S. cerevisiae deletion strains, locus YLR027C, strain aat2, hits give low values 1 | S. cerevisiae deletion strains, locus YLR039C, strain RIC1, hits give low values 0.973 | S. cerevisiae deletion strains, locus YLR058C, strain SHM2, hits give low values 0.997 | S. cerevisiae deletion strains, locus YLR102C, strain apc9, hits give low values 0.992 | S. cerevisiae deletion strains, locus YLR113W, strain HOG1, hits give low values 1.05 | S. cerevisiae deletion strains, locus YLR221C, strain rsa3, hits give low values 1 | S. cerevisiae deletion strains, locus YLR258W, strain gsy2, hits give low values 0.998 | S. cerevisiae deletion strains, locus YLR262C, strain YPT6 (second series), hits give low values 1.01 | S. cerevisiae deletion strains, locus YLR262C, strain YPT6, hits give low values 0.928 | S. cerevisiae deletion strains, locus YLR268W, strain sec22, hits give low values 0.994 | S. cerevisiae deletion strains, locus YLR320W, strain mms22, hits give low values 1.02 | S. cerevisiae deletion strains, locus YLR330W, strain CHS5, hits give low values 0.986 | S. cerevisiae deletion strains, locus YLR342W, strain FKS1 (second series), hits give low values 0.993 | S. cerevisiae deletion strains, locus YLR342W, strain FKS1, hits give low values 1.01 | S. cerevisiae deletion strains, locus YLR357W, strain rsc2, hits give low values 1.01 | S. cerevisiae deletion strains, locus YLR370C, strain arc18, hits give low values 1.02 | S. cerevisiae deletion strains, locus YLR371W, strain rom2, hits give low values 0.994 | S. cerevisiae deletion strains, locus YLR384C, strain iki3, hits give low values 1.02 | S. cerevisiae deletion strains, locus YLR418C, strain cdc73, hits give low values 0.946 | S. cerevisiae deletion strains, locus YML016C, strain PPZ1, hits give low values 1 | S. cerevisiae deletion strains, locus YML032C, strain rad52, hits give low values 0.999 | S. cerevisiae deletion strains, locus YML120C, strain ndi1, hits give low values 1.01 | S. cerevisiae deletion strains, locus YML124C, strain tub3, hits give low values 0.995 | S. cerevisiae deletion strains, locus YMR058W, strain fet3, hits give low values 1.01 | S. cerevisiae deletion strains, locus YMR078C, strain ctf18, hits give low values 0.982 | S. cerevisiae deletion strains, locus YMR125W, strain sto1, hits give low values 1.01 | S. cerevisiae deletion strains, locus YMR129W, hits give low values 1.01 | S. cerevisiae deletion strains, locus YMR205C, strain PFK2, hits give low values 1.02 | S. cerevisiae deletion strains, locus YMR223W, strain ubp8, hits give low values 0.964 | S. cerevisiae deletion strains, locus YMR231W, strain pep5, hits give low values 0.998 | S. cerevisiae deletion strains, locus YMR263W, strain SAP30, hits give low values 1.02 | S. cerevisiae deletion strains, locus YMR307W, strain GAS1, hits give low values 0.959 | S. cerevisiae deletion strains, locus YNL067W, strain RPL9B, hits give low values 1.02 | S. cerevisiae deletion strains, locus YNL071W, strain lat1, hits give low values 0.999 | S. cerevisiae deletion strains, locus YNL128W, strain TEP1, hits give low values 0.988 | S. cerevisiae deletion strains, locus YNL183C, strain NPR1, hits give low values 1 | S. cerevisiae deletion strains, locus YNL209W, strain ssb2, hits give low values 0.994 | S. cerevisiae deletion strains, locus YNL233W, strain BNI4, hits give low values 1.04 | S. cerevisiae deletion strains, locus YNL248C, strain rpa49, hits give low values 1.01 | S. cerevisiae deletion strains, locus YNL250W, strain rad50, hits give low values 0.972 | S. cerevisiae deletion strains, locus YNL271C, strain bni1, hits give low values 0.988 | S. cerevisiae deletion strains, locus YNL298W, strain CLA4, hits give low values 0.983 | S. cerevisiae deletion strains, locus YNL307C, strain MCK1, hits give low values 0.986 | S. cerevisiae deletion strains, locus YNL322C, strain KRE1 (second series), hits give low values 1.01 | S. cerevisiae deletion strains, locus YNL322C, strain KRE1, hits give low values 0.992 | S. cerevisiae deletion strains, locus YNR049C, strain mso1, hits give low values 1.01 | S. cerevisiae deletion strains, locus YNR052C, strain pop2, hits give low values 0.989 | S. cerevisiae deletion strains, locus YOL006C, strain TOP1, hits give low values 1.05 | S. cerevisiae deletion strains, locus YOL012C, strain htz1 1.13 | S. cerevisiae deletion strains, locus YOL147C, strain pex11, hits give low values 0.992 | S. cerevisiae deletion strains, locus YOR001W, strain rrp6, hits give low values 1 | S. cerevisiae deletion strains, locus YOR061W, strain CKA2, hits give low values 1 | S. cerevisiae deletion strains, locus YOR069W, strain VPS5, hits give low values 0.999 | S. cerevisiae deletion strains, locus YOR070C, strain gyp1, hits give low values 1 | S. cerevisiae deletion strains, locus YOR080W, strain dia2, hits give low values 1.01 | S. cerevisiae deletion strains, locus YOR083W, strain WHI5, hits give low values 1 | S. cerevisiae deletion strains, locus YOR106W, strain vam3, hits give low values 1.02 | S. cerevisiae deletion strains, locus YOR136W, strain idh2, hits give low values 0.994 | S. cerevisiae deletion strains, locus YOR144C, strain elg1, hits give low values 0.999 | S. cerevisiae deletion strains, locus YOR184W, strain ser1, hits give low values 0.974 | S. cerevisiae deletion strains, locus YOR231W, strain MKK1, hits give low values 1.06 | S. cerevisiae deletion strains, locus YOR265W, strain rbl2, hits give low values 1.01 | S. cerevisiae deletion strains, locus YOR270C, strain vph1, hits give low values 1.01 | S. cerevisiae deletion strains, locus YOR290C, strain snf2, hits give low values 1.01 | S. cerevisiae deletion strains, locus YOR316C, strain cot1, hits give low values 0.985 | S. cerevisiae deletion strains, locus YPL051W, strain arl3, hits give low values 1 | S. cerevisiae deletion strains, locus YPL078C, strain atp4, hits give low values 1 | S. cerevisiae deletion strains, locus YPL106C, strain sse1, hits give low values 1.01 | S. cerevisiae deletion strains, locus YPL240C, strain hsp82, hits give low values 0.997 | S. cerevisiae deletion strains, locus YPL241C, strain CIN2, hits give low values 0.987 | S. cerevisiae deletion strains, locus YPL256C, strain CLN2, hits give low values 1.02 | S. cerevisiae deletion strains, locus YPR119W, strain clb2, hits give low values 0.996 | S. cerevisiae deletion strains, locus YPR141C, strain kar3, hits give low values 0.994 | S. cerevisiae deletion strains, locus YPR163C, strain tif3, hits give low values 0.991 | S. cerevisiae deletion strains, locus YPR167C, strain met16, hits give low values 0.987 | S. cerevisiae deletion strains, strain wtn01, hits give low values 0.983 | S. cerevisiae strains, strain wild type, hits give low values 0.998

Source: PubChem BioAssay AID1159580 (chemical genetic matrix, 2015)
